Assay [1] can be described thus: Nuclear factor erythroid 2-related factor 2/antioxidant responsive element (Nrf2/ARE) small molecule agonists: luciferase reporter gene qHTS assay in human keratinocytes (AID 1919969). Further: nearly all actives have a fitted effect of over 35% in size. Further: potency means the concentration at half of the fitted maximal effect.
The target in assay [2] is Gonadotropin-releasing hormone receptor (Homo sapiens) (UniProt P30968). The assay is described as follows: Human gonadotropin-releasing hormone receptor (GnRHR) small molecule agonists, calcium flux assay in GnRHR-HEK293 cells (AID 1920063). Further: nearly all actives have a fitted effect of over 35% in size. Further: potency means the concentration at half of the fitted maximal effect. In short, it runs like this: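 Agonist activity was measured as intracellular calcium flux in HEK293 cells engineered to stably express human GnRHR. After dye loading for 1 hour at 37 C, compounds in DMSO were added and fluorescence was followed for 3 minutes.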
Gonadotropin-releasing hormone receptor (Homo sapiens), sequence (P30968 whole entry, looked up): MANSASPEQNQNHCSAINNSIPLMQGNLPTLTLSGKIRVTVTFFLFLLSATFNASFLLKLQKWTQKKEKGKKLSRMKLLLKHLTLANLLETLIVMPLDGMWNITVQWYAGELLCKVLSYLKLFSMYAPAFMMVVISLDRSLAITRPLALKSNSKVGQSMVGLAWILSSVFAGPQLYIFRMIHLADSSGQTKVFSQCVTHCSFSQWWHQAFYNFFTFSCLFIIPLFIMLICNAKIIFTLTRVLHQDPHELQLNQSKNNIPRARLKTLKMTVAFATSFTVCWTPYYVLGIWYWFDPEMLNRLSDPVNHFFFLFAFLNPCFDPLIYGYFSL

Assay [3] in a line: G protein-coupled receptor (GPCR) small molecule agonists, calcium flux assay: HEK293 wild type cell line counter screen (AID 1920065). In short, it runs like this:
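Seed cells, incubate 18 h (37 C, 5% CO2); add calcium dye, 1 h at 37 C; pin-transfer compounds, ATP control or DMSO; read fluorescence 480/540 nm each second for 3 min.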

Assay [4] can be described thus: p53 small molecule agonists, cell-based qHTS assay with human liver microsomes (AID 1963577).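 Further: p53 response element beta-lactamase reporter cells with liver microsomes plus NADPH.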 In short, it runs like this:
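p53RE-bla cells; 5 h settle, 37 C/5% CO2; cpd + HLM 0.5 mg/mL + NADPH 0.5 mg/mL (final); 16 h 37 C; LiveBLAzer 2 h RT dark; fluorescence readout.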

Assay [5] in a line: p53 small molecule agonists, cell-based qHTS assay with rat liver microsomes (AID 1963578). The essentials: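 Rat liver microsome activation: microsomes 0.5 mg/mL, NADPH 0.5 mg/mL final; p53RE-bla cells, 16 h 37 C; LiveBLAzer readout, 2 h RT dark.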
The nature of assay [6]: p53 small molecule agonists, cell-based qHTS assay with human liver microsomes: qHTS cell viability counter screen (AID 1963579). Further: nearly all actives have a fitted effect of over 45% in size. Further: potency means the concentration at half of the fitted maximal effect. In short, it runs like this:
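Luminescent CellTiter-Glo read-out, 30 min at room temperature, gauged cytotoxicity in p53RE-bla cells exposed 16 h at 37 C to DMSO-dissolved compounds with metabolic activation by human liver microsomes and NADPH, each 0.5 mg/mL final.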

Assay [7] is described as follows: p53 small molecule agonists, cell-based qHTS assay with rat liver microsomes: qHTS cell viability counter screen (AID 1963580). Further: nearly all actives have a fitted effect of over 45% in size. In short, it runs like this: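 After the beta-lactamase ratio was read, CellTiter-Glo was added to the same wells and luminescence measured at 30 min; cells had been treated 16 h at 37 C with compounds, rat liver microsomes and NADPH (0.5 mg/mL final each).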

A short description of assay [8]: p53 small molecule agonists, cell-based qHTS assay: qHTS cell viability counter screen (AID 1963581). Further: nearly all actives have a fitted effect of over 45% in size. The essentials: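 Viability was counter-screened in parallel with the p53 agonist reporter by measuring intracellular ATP luminescence in the same HCT-116 p53RE-bla wells after 16 h compound treatment at 37 C.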
Assay [9] is described as follows: p53 small molecule agonists, cell-based qHTS assay (AID 1963582; active means well fitted activation curve with a large enough effect in the signal ratio in the repeat runs, not every such curve was filed as active; the % refers to the signal ratio). The essentials:
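Cells carrying a p53-responsive bla reporter are treated with test compounds for 16 h at 37 C; beta-lactamase activity is then detected with LiveBLAzer B/G FRET substrate after 2 h at room temperature.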

A short description of assay [10]: cAMP Responsive Elements (CRE) small molecule antagonists, cell-based qHTS assay (AID 1963591; active means well fitted inhibition curve with a large enough effect in the signal ratio in the repeat runs, not every such curve was filed as active; the % refers to the signal ratio). The essentials: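 Cells (CRE-bla HEK 293T, DMEM with 10% dialyzed FBS and 25 mM HEPES) are seeded and incubated 18 h. Compounds are added with NKH477 agonist at 0.25 uM final for 3 h, then FRET substrate for 2 h.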
Assay [11] has as its target KiSS-1 receptor (Homo sapiens) (UniProt Q969F8). The assay is described as follows: Human kisspeptin (KISS1R) small molecule agonists, calcium flux assay in KISS1R-HEK293 cells (AID 1920064; active means well fitted activation curve with a large enough effect in the repeat runs). The essentials:
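Agonist activity is monitored as intracellular calcium rise in engineered HEK293 cells carrying human KISS1R. Cells are dye-loaded for 1 h at 37 C before compound addition, and fluorescence is recorded for 3 min.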

Assay [12] concerns the target Beta-2 adrenergic receptor (Homo sapiens) (UniProt P07550). The assay is described as follows: Adrenergic beta2 receptor (ADRB2) small molecule antagonists, cell-based qHTS assay (AID 1963592). Further: series mostly up to about 92 µM; nearly all actives have a fitted effect of over 50% in size. In short, it runs like this:
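Assay format: CHO-ADRB2 cells, 18-20hr seeding at 37C/5% CO2, then compound plus 1nM isoproterenol agonist mix for 0.5hr RT. Homogeneous time-resolved fluorescence cAMP detection after 1hr, expressed as 665/615 nm ratio.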

The target in assay [13] is D(2) dopamine receptor (Homo sapiens) (UniProt P14416). The experiment in a line: Dopamine D2 receptor (DRD2) small molecule agonists, cell-based qHTS assay (AID 1963594). Further: nearly all actives have a fitted effect of over 35% in size. The essentials: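 HEK293 cells stably expressing human DRD2, pre-treated with PDE inhibitor Ro20-1724 (0.1 mM final) and compound 10 min at room temperature, then stimulated with NKH477 (200nM […]) for 30 min. cAMP read by HTRF (665/620 nm).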
D(2) dopamine receptor (Homo sapiens), sequence (P14416 whole entry, looked up): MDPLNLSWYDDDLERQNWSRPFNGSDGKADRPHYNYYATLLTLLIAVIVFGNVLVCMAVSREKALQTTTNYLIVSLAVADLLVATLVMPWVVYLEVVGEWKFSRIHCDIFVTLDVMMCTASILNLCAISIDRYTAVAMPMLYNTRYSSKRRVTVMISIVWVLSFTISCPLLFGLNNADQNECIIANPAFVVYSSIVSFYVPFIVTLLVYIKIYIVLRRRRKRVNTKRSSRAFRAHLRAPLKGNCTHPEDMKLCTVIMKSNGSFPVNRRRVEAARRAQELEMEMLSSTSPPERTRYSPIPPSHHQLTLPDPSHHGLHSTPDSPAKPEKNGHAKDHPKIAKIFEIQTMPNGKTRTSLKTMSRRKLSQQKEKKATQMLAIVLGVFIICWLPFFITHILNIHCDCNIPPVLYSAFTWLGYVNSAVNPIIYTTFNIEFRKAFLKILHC

Assay [14] shares this target. The assay is described as follows: Dopamine D2 receptor (DRD2) small molecule antagonists, cell-based qHTS assay (AID 1963595; active means well fitted inhibition curve with a large enough effect in the signal ratio in the repeat runs, with a control signal flat; the % refers to the signal ratio). In short, it runs like this:
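HTRF cAMP read-out at 665 and 620 nm emission (340 nm excitation). Antagonist mode: compounds were tested against 12 nM quinpirole in DRD2-HEK293 cells, with 200 nM NKH477 raising cAMP and 0.1 mM Ro20-1724 blocking its breakdown.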

The target of assay [15] is 5-hydroxytryptamine receptor 2A (Homo sapiens) (UniProt P28223). The assay is described as follows: 5-hydroxytryptamine receptor 2A (HTR2A) small molecule antagonists, cell-based qHTS assay (AID 1963586). Further: nearly all actives have a fitted effect of over 45% in size. The essentials:
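CHO cells stably expressing human HTR2A were plated for 18 h at 37 C, then loaded with calcium dye for 1 h. Compounds were preincubated 5 min at room temperature before DOI (4 nM solution) was added. Kinetic fluorescence was read for 3 min.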

The target is the same in assay [16]. The assay is described as follows: 5-hydroxytryptamine receptor 2A (HTR2A) small molecule agonists, cell-based qHTS assay (AID 1963587). Further: nearly all actives have a fitted effect of over 30% in size. The essentials: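 CHO cells stably expressing human HTR2A, plated 18 h, loaded with calcium dye 1 h at 37 C. Agonist mode: compounds added and intracellular calcium fluorescence recorded kinetically for 2 min at 1 sec intervals.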

Assay [17] deals with Muscarinic acetylcholine receptor M1 (Homo sapiens) (UniProt P11229). The experiment in a line: Cholinergic receptor muscarinic 1 (CHRM1) small molecule antagonists, cell-based qHTS assay (AID 1963588). Further: nearly all actives have a fitted effect of over 40% in size. In short, it runs like this: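 Compounds were tested at 15 concentrations in three independent runs. Dye-loaded CHRM1-CHO cells were exposed 5 min at room temperature before stimulation by acetylcholine added at 50nM. Intracellular calcium was read kinetically on FDSS for 3 min.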
Muscarinic acetylcholine receptor M1 (Homo sapiens), sequence (P11229 whole entry, looked up): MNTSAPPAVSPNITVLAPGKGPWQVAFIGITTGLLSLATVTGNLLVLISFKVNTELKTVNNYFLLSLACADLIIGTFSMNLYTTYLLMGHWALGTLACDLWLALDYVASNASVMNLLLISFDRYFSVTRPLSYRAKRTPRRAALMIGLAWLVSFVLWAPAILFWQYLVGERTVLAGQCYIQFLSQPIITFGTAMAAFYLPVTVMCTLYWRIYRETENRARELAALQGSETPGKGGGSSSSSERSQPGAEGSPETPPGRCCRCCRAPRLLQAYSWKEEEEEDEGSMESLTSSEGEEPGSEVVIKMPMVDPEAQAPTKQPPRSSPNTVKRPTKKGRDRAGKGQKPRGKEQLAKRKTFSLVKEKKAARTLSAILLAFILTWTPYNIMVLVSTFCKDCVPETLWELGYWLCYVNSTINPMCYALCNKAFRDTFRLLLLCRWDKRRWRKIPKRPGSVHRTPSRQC

For assay [18] the target is unchanged. The assay is described as follows: Cholinergic receptor muscarinic 1 (CHRM1) small molecule agonists, cell-based qHTS assay (AID 1963589). Further: nearly all actives have a fitted effect of over 35% in size. In short, it runs like this:
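Cells were plated and incubated 18 h at 37 C/5% CO2, loaded with calcium dye for 1 h at 37 C, then treated with compounds in DMSO. Fluorescence was recorded kinetically at 1 sec intervals.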

A short description of assay [19]: cAMP Responsive Elements (CRE) small molecule agonists, cell-based qHTS assay (AID 1963590). The essentials:
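Cells carrying a CRE-driven beta-lactamase reporter (HEK 293T) are seeded, incubated overnight (18 h), and treated with test compounds for 3 h at 37 C; reporter activity is then detected with a FRET substrate after 2 h at room temperature.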

The source of these data is PubChem BioAssay (Tox21).

Several values for one entry are separate records, joined by “and”; a condition that tells them apart may be missing. Equal entries are not always repeated. A number with no mark means an inactive call. Inconclusive results are not listed. Activity calls are given as the source filed them. Unless noted, the call rests on the fitted dose curve.

5-hydroxytryptamine receptor 2A (Homo sapiens), sequence (P28223 whole entry, looked up): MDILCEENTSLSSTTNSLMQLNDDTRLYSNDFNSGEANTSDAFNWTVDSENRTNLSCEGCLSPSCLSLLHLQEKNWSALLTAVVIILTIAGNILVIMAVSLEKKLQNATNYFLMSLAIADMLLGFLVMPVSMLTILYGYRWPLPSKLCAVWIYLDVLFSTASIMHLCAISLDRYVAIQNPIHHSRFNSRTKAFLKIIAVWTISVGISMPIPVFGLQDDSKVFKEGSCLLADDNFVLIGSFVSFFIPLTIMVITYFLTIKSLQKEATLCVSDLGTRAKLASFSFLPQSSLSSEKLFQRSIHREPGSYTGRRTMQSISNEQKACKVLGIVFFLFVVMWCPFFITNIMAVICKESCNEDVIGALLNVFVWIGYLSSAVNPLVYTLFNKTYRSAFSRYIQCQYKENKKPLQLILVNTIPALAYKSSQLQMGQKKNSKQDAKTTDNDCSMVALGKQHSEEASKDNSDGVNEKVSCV
Beta-2 adrenergic receptor (Homo sapiens), sequence (P07550 whole entry, looked up): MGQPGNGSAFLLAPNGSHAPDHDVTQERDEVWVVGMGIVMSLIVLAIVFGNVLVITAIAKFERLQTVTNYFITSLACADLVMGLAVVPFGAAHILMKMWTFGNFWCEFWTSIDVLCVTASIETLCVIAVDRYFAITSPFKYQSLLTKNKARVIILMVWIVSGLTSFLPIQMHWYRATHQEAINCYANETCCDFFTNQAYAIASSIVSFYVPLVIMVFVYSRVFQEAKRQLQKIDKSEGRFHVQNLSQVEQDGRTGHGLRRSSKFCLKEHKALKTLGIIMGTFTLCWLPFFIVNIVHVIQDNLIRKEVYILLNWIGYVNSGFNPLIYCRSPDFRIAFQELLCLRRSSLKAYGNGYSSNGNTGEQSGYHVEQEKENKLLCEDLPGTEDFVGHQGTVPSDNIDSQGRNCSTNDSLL
KiSS-1 receptor (Homo sapiens), sequence (Q969F8 whole entry, looked up): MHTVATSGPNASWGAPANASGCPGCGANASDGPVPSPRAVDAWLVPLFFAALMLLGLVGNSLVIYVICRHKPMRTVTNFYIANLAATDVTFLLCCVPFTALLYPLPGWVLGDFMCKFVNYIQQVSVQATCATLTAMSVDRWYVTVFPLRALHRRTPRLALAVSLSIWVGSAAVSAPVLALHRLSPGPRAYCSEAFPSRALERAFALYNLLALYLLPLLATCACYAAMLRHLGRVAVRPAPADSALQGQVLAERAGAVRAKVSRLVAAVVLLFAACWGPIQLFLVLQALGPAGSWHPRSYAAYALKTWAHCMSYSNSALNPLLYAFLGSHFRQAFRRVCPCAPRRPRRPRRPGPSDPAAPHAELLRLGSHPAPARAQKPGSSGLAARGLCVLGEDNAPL

In the case of `COc1ccccc1OCCNCC(O)COc1cccc2[nH]c3ccccc3c12` (centres undefined), the Potency result in assay [1], in assay [2], in [3], in assay [4], in [5] and in assay [6] was “inactive” throughout. The Potency result in assay [7], in assay [8], in [9] and in assay [10] was “inactive” throughout.
As to `C=C1CC[C@H](O)CC1=C/C=C1\CCC[C@]2(C)[C@@H]([C@H](C)/C=C/[C@H](C)C(C)C)CC[C@@H]12`, the Potency in assay [1] was 21.5 µM (active) and 61.1 µM (active). The Potency entry in assay [2], in assay [11], in assay [4], in assay [7], in assay [8] and in [12] was “inactive” in each case. In addition, the Potency entry in [13] and in [14] was “inactive” throughout.
In the case of `O=C(NCc1ncc(C(F)(F)F)cc1Cl)c1c(Cl)cccc1Cl`, the Potency result in assay [1], in [2], in assay [3], in assay [4], in assay [5] and in assay [6] was “inactive” in each case. Besides, the Potency entry in assay [7], in assay [8], in assay [9], in [15], in assay [16] and in assay [17] was “inactive” each time. Further, the Potency entry in assay [18], in [10], in [12], in assay [13] and in [14] was “inactive” each time.
As for `Cc1c(C(=O)O)c(O)cc2c1C(=O)c1c(O)c([C@@H]3O[C@H](CO)[C@@H](O)[C@H](O)[C@H]3O)c(O)c(O)c1C2=O`, the Potency entry in [1], in [2], in [3], in assay [4], in assay [5] and in assay [6] was “inactive” in each case. Moreover, the Potency entry in [7], in [8], in [9], in assay [15], in assay [16] and in assay [17] was “inactive” throughout. The Potency result in [18] and in assay [10] was “inactive” in each case.
Take `CCC(=O)OCCc1ccccc1`: the Potency entry in assay [1], in assay [2], in assay [3], in [4], in [6] and in assay [7] was “inactive” in each case. The Potency result in assay [8], in [9], in assay [15], in assay [16], in [17] and in assay [18] was “inactive” each time. The Potency result in assay [19], in assay [12] and in assay [14] was “inactive” throughout.
Turning to `O=C(N/N=C/c1ccccc1O)c1ccncc1`, the Potency in [1] was 6.68 µM (active); in assay [6], 7.93 µM (active). Besides, the Potency entry in assay [2], in assay [3], in [5], in assay [7], in [8] and in assay [9] was “inactive” in each case. In addition, the Potency result in [16], in assay [18], in assay [19], in assay [10] and in assay [12] was “inactive” in each case.
For `CCCCCCCCCCCCOCCOS(=O)(=O)O`, the Potency result in assay [1], in assay [3], in [4], in [5], in [7] and in assay [9] was “inactive” each time. Further, the Potency result in [17], in assay [12], in assay [13] and in [14] was “inactive” in each case. Besides, the Potency in assay [2] was 38.9 µM (active).
